Assay results taken from PubChem BioAssay AID1030 (National Center for Advancing Translational Sciences (NCATS), 2008).
Screen size: about 220,000 compounds; about 16,000 (7.3%) were called active. About 25% were inconclusive and are not listed. Calls follow the shape of the dose curve; as a rule, active = well fitted inhibition curve with a large enough effect (not every such curve was filed as active); inconclusive = small, poorly fitted or top-dose-only effect, or another doubt; inactive = no such curve, though single readings can be large or run the other way. The full list was thinned out, with actives kept by preference.

The compounds below were run against Aldehyde dehydrogenase 1A1 (Homo sapiens) (UniProt P00352) (assay: qHTS Assay for Inhibitors of Aldehyde Dehydrogenase 1 (ALDH1A1)). Conditions: Purified ALDH1A1, NADH fluorescence, propionaldehyde substrate; series mostly up to 75.3 µM; activity, negative = inhibition: at the top concentration.
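For activity, negative = inhibition in this document: plate controls were no enzyme wells and a reference inhibitor.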
Potency is read from the fitted curve at half-maximal effect.

Aldehyde dehydrogenase 1A1 (Homo sapiens), sequence (P00352 whole entry, looked up): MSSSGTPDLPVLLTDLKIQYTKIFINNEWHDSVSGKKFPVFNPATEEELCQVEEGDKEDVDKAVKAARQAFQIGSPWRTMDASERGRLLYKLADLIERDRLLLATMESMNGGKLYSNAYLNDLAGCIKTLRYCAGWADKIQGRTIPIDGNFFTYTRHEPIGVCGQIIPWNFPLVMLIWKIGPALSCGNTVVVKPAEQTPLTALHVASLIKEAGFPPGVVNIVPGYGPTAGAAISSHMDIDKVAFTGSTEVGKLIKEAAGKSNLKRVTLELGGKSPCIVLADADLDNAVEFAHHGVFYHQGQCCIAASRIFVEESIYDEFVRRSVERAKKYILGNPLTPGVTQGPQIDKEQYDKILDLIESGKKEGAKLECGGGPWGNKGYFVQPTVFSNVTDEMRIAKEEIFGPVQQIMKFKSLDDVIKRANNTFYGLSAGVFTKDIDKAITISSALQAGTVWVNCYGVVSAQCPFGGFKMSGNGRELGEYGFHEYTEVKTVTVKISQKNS

SMILES | activity, negative = inhibition | Potency
O=C(Cc1ccc2c(c1)CCCC2)Nc1ccccc1Cl |  | 12.6 µM (active)
O=C(C1CC1)N1N=C2CCCCC2C1(O)C(F)(F)F (stereo unspecified) | 4.47% (inactive) | 
COc1cccc(CC2(CO)CCCN(CC3=Cc4cc(OC)ccc4OC3)C2)c1 (stereo unspecified) | -12.6% (inactive) | 
CS(=O)(=O)N1CCc2cc(C(=O)Nc3ccccc3)ccc21 | 0.559% (inactive) | 
C=CCn1c(CCc2ccc(OC(C)C)cc2)n[nH]c1=S | -5.12% (inactive) | 
COc1ccc(C(=O)Nc2ccc3nc(N4CCCCC4)cc(C)c3c2)cc1OC | -13.5% (inactive) | 
O=C(O)C1C2CC2CN1C(=O)c1ccc(Cl)cc1Cl (stereo unspecified) | 1.47% (inactive) | 
CSc1nc(C)cc(SC(C(C)=O)C(=O)Nc2ccccc2)n1 (stereo unspecified) |  | 15.8 µM (active)
COc1ccccc1Oc1nc(-c2cccnc2)nc2ccccc12 |  | 20 µM (active)
O=C(c1ccc2ccccc2n1)N1CCN(c2ccccc2Cl)CC1 | -2.64% (inactive) | 
O=C(CN1CCCCC1)Nc1ccccc1Cl | 14.8% (inactive) | 
CCS(=O)(=O)C1=NSC2=NC(=O)/C(=C\c3cc(C)n(-c4cccc(OC)c4)c3C)C(=N)N21 |  | 20 µM (active)
CCC1(C)Cc2c(sc3[nH]c(=S)n(Cc4ccccc4)c(=O)c23)CO1 (stereo unspecified) | -4.85% (inactive) | 
Cc1ccc(C(=O)NNC(=O)c2cccs2)cc1 | 15.8% (inactive) | 
OCCC#Cc1ccc(CN2CCN(Cc3ccsc3)C(CCO)C2)cc1 (stereo unspecified) | 3.08% (inactive) | 
C=CCNC(=S)NNC(=O)c1cc(Cl)ccc1OC | 8.59% (inactive) | 
Cc1ccc(C(=O)c2c(NC(=O)c3ccccc3)sc(C)c2C)cc1 |  | 25.1 µM (active)
Cc1ccc(NC(=O)CNCc2ccccn2)cc1S(=O)(=O)N(C)C | -2.4% (inactive) | 
COc1c(C)cc(C(=O)C2CCCN(S(=O)(=O)c3c(C)noc3C)C2)cc1C (stereo unspecified) | -2.76% (inactive) | 
Cc1ccccc1N/N=C/c1ccc(N2CCOCC2)cc1 |  | 8.91 µM (active)
N#CCCN1CCN(S(=O)(=O)c2ccc(S(=O)(=O)NC3CC3)cc2)CC1 | 6.11% (inactive) | 
COC(=O)c1c(C)oc2ccc(N(C(=O)Oc3ccccc3)S(=O)(=O)c3ccccc3)cc12 | -1.58% (inactive) | 

SMILES | activity, negative = inhibition | Potency
COc1cc([C@H](Cc2ccccc2)NC(C)=O)oc(=O)c1 | -2.99% (inactive) | 
O=C(OCC(=O)N1CCN(C(=O)c2ccco2)CC1)c1ccccc1Cc1ccccc1 | -7.91% (inactive) | 
O=C(CN1CCN(c2ccccc2F)CC1)c1ccc2c(c1)OCO2 |  | 14.1 µM (active)
CCCCNC(=O)CSc1nc2ccc(NC(=O)CSc3nnc(N)s3)cc2s1 |  | 20 µM (active)
CCCn1c(=S)[nH]c2ccc(C(F)(F)F)cc21 |  | 17.8 µM (active)
CCOC(=O)c1c(NC(=O)CSc2nnc(Cc3csc(N)n3)n2C)sc(C)c1C |  | 7.94 µM (active)
Cc1c(NC(=O)Nc2ccccc2)cccc1[N+](=O)[O-] | -4.7% (inactive) | 
Cc1cc(C)n(-c2ccc3nncn3n2)n1 | 9.72% (inactive) | 
CN(C)CCSc1nc(N)c2c3c(sc2n1)COC(C)(C)C3 | 0.0923% (inactive) | 
Cc1nccc(-c2ccc(-n3c(C)ccc3C)cc2)n1 | -3.39% (inactive) | 
Cc1cnc(NC(=O)CSc2nnc(-c3ccccc3)n2Cc2ccccc2)s1 | -1.75% (inactive) | 
CCCN(CC(=O)Nc1ccccc1C)C(=O)c1cc(=O)[nH]c2ccccc12 | -3.3% (inactive) | 
O=C(CSc1ccccc1)Nc1ccc(C(=O)Nc2cccc(O)c2)cc1 | -9.58% (inactive) | 
CC(=O)Nc1ccc(S(=O)(=O)Nc2ccc(-c3ccc4nnc(C)n4n3)cc2)cc1 | -0.516% (inactive) | 
O=C(CN1C(=O)NC2(CCCC2)C1=O)NCC1CCCO1 (stereo unspecified) | 2.37% (inactive) | 
Cc1cccc(C(=O)OCC(=O)NCC(C)C)c1O | 4.6% (inactive) | 
C/C(=N/NC(=O)CCc1ccccc1)c1ccco1 | -1.48% (inactive) | 
CCOC(=O)N1CCN(C(=O)CSc2nc(C)nc3c2c(=O)n(C)c(=O)n3C)CC1 | 1.21% (inactive) | 
CCOC(=O)C1(Cc2cccc(OC)c2)CCN(C(C)CC(C)(C)O)CC1 (stereo unspecified) |  | 3.55 µM (active)
COc1ccc(N2C(=O)CC(Nc3ccc(F)cc3)C2=O)c([N+](=O)[O-])c1 (stereo unspecified) |  | 17.8 µM (active)
Cc1ccccc1CSc1nnc(-c2ccccc2)c(=O)[nH]1 | 1.62% (inactive) | 
Cc1ccc(NC(=O)CC2C(=O)N(Cc3ccccc3)C(=S)N2NC(=O)c2cccc(F)c2)c(C)c1 (stereo unspecified) | 2.55% (inactive) | 

SMILES | activity, negative = inhibition | Potency
CCN1C(=O)N[C@@H](c2ccccc2)[C@H](C(C)=O)[C@H]1C | 7.43% [at 13.5 µM] (inactive) | 
CN(C)CCCSc1ccccc1NC(=O)/C=C/c1ccccc1 | 1.08% (inactive) | 
COC1(C2=NCCN2)COc2ccccc2O1 (stereo unspecified) | 0.458% (inactive) | 
COc1ccc(OCCCC(=O)NCCc2ccccc2)cc1 | 6.31% (inactive) | 
CCN1CCN(c2ccc(NC(=O)c3cnccn3)cc2)CC1 |  | inactive
O=c1oc(/C=C/c2ccccc2)nc2ccccc12 | 5.64% (inactive) | 
CC(NC(=O)COC(=O)c1cc(=O)[nH]c2ccccc12)c1ccccc1 (stereo unspecified) | -9.17% (inactive) | 
O=C(Nc1ccc(S(=O)(=O)N2CCc3ccccc3C2)cc1)c1ccccc1 | 15.8% (inactive) | 
CC1CCCN(CCOCCOc2ccccc2-c2ccccc2)C1 (stereo unspecified) | -14% (inactive) | 
COC(=O)CCCC1=CC2=CC(=O)C(C)(OC(=O)c3cccs3)C(=O)C2=CN1c1cccc(C#N)c1 (stereo unspecified) | 1.29% [at 13.5 µM] (inactive) | 
O=C(Nc1ccccc1N1CCN(C(=O)c2ccccc2)CC1)c1ccc2c(c1)OCO2 |  | 10 µM (active)
Cc1ccc(S(=O)(=O)CC(=O)Nc2c(C)n(C)n(-c3ccccc3)c2=O)cc1 | -4.24% (inactive) | 
Cc1ccc(S(=O)(=O)NCCC(c2ccccc2)c2ccccc2)cc1C(=O)O | 4.12% (inactive) | 
Cc1ccc(-n2c(C)cc(/C=C(\C#N)C(=O)NCC3CCCO3)c2C)cc1 (stereo unspecified) |  | 3.16 µM (active)
N#C/C(=C\c1ccc(-c2cccc([N+](=O)[O-])c2)o1)C(=O)NCCN1CCOCC1 |  | 25.1 µM (active)
O=C(CN1CCOCC1)Nc1c(Cl)cc(Cl)cc1Cl | 9.81% (inactive) | 
O=C(NCCc1ccccn1)c1cccnc1Oc1ccc(Cl)cc1 | 9.99% (inactive) | 
CCc1nnc(NS(=O)(=O)c2ccc(NC(=S)NC(=O)c3cccs3)cc2)s1 |  | 25.1 µM (active)
COC(=O)c1cc(NC(=O)c2cccnc2)ccc1N1CCOCC1 | 12.4% (inactive) | 
COC(=O)C1=C(NC(=O)C(C)(C)C)CCS1 | 6.13% (inactive) | 
O=C(COc1ccc(S(=O)(=O)NCCc2ccccc2)cc1)N1CCCC1 | -1.53% (inactive) | 
C=CCn1cc(C(=O)NCc2ccc(Cl)cc2)c(=O)c2cc(S(=O)(=O)N(CC)CC)ccc21 | -2.01% (inactive) | 

SMILES | activity, negative = inhibition | Potency
O=C(NCC1CCC(C(=O)O)CC1)OCc1ccccc1 (stereo unspecified) | -0.584% (inactive) | 
COc1ccc(CC(NC(C)=O)C(=O)NC2CCN(C(=O)c3ccc(OC)c(OC)c3)CC2)cc1OC (stereo unspecified) | 4.43% (inactive) | 
CC(C)(C)c1ccc(/C=C2\SC(=O)N=C2N)cc1 | 8.52% (inactive) | 
Cc1cc(Cl)ccc1OCCCC(=O)NCc1ccccn1 | 5.45% (inactive) | 
CCSC1=NCCN1S(=O)(=O)c1ccc(F)cc1 | -7.78% (inactive) | 
O=C(Nc1cccc(Cl)c1)c1cc([N+](=O)[O-])ccc1N1CCN(CCO)CC1 | -7.69% (inactive) | 
CCCCOc1ccc(N(CC(=O)NC(C)C)C(=O)CCC(=O)Nc2ccccn2)cc1 | -2.58% (inactive) | 
CCOCCCn1c(NN)nc2ccccc2c1=O | 0.593% (inactive) | 
Cc1ccc(Cl)cc1NC(=S)N(CCN(C)C)Cc1cccs1 | 1.93% (inactive) | 
CCC1(CC)Cc2ccccc2-c2nc3ccccc3c(=O)n21 |  | 15.8 µM (active)
Cc1cccc(C(=O)Nc2ccccc2N2CCN(c3ccc(F)cc3)CC2)c1 | -8.56% (inactive) | 
CSc1sc(C(=O)NNC(=O)c2ccc(Cl)cc2)c2c1C=CCC2 | -7.39% (inactive) | 
Cc1ccc(S(=O)(=O)NC(C(=O)N2CCOCCOCCOCCOCC2)c2ccccc2)cc1 (stereo unspecified) | -1.15% (inactive) | 
Cc1nnc(CN(C)Cc2cn[nH]c2-c2ccc(-c3ccccc3)cc2)o1 |  | 12.6 µM (active)
COc1ccc(-n2nnnc2SCC(=O)Nc2ccccc2)cc1 | 3.98% (inactive) | 
CCN=c1sc(C(=O)Nc2ccccc2)c(C)n1CC | -2.58% (inactive) | 
Cc1ccc(S(=O)(=O)NCC(=O)N(CC(=O)NC2CCCCC2)Cc2ccco2)cc1 |  | 17.8 µM (active)
COC(=O)c1c(NC(=O)CN2C(=O)NC(CCc3ccccc3)C2=O)sc2c1CCCCC2 (stereo unspecified) |  | 20 µM (active)
C#CC(C)(C)NC(=O)CSc1nc2c(c(=O)n(C)c(=O)n2C)n1CCCC | 16.5% (inactive) | 
OCC1(Cc2ccccc2)CCN(Cc2cc3ccccc3o2)CC1 | 5.22% (inactive) | 
O=C(CSc1nc2ccccc2[nH]1)N/N=C/C=C\c1ccccc1[N+](=O)[O-] |  | 5.01 µM (active)
CC/C(Cc1ccccc1)=N/NC(=O)CCn1nnc2ccccc21 | -4.78% (inactive) | 

SMILES | activity, negative = inhibition | Potency
O=C(Cc1ccc(F)cc1)N/N=C/c1ccc2c(c1)OCO2 | -2.31% (inactive) | 
CNC(=O)c1ccc(NC(=O)c2cccc(C(F)(F)F)c2)cc1 | 2.1% (inactive) | 
O=[N+]([O-])c1ccccc1SNc1ccccn1 |  | 20 µM (active)
CC(C)[C@@H]1NC(=O)[C@H](Cc2ccccc2)NC(=O)[C@@H](CC(=O)O)NC(=O)CNC(=O)[C@H](CCCNC(=N)N)NC1=O | 7.85% (inactive) | 
C/C(N)=C(/C#N)C(=O)COC(=O)C1CCN(C(=O)c2ccc(Cl)cc2)CC1 | 6.17% (inactive) | 
Cc1sc2c(c1C)c(=O)n(-c1ccccc1)c(=O)n2CC(=O)NCC1CCCO1 (stereo unspecified) | -1.33% (inactive) | 
Cc1[nH]nc(SCC(=O)NCC(C)C)c1[N+](=O)[O-] | -13.8% (inactive) | 
Cc1cccc(OCC(=O)NC(=S)Nc2ccccc2N2CCOCC2)c1 | -11.4% (inactive) | 
C=CCn1c(=S)sc2c(=O)[nH]c(C)nc21 | -7.18% (inactive) | 
CC(=O)c1cc(-c2ccccc2)n(CC(=O)NC2CCCCC2)c1C | 7% (inactive) | 
COc1cccc(OC)c1C(=O)NC(=S)Nc1ccc(N2CCOCC2)c(Cl)c1 | -9.29% (inactive) | 
Cc1ccc(C)c(NC(=O)C2CCCN2C(=O)OC(C)(C)C)c1 (stereo unspecified) | -11.1% (inactive) | 
CC1CN/C(=C\C(=O)c2ccc(Br)cc2)C(=O)N1 (stereo unspecified) | 13.4% (inactive) | 
CSCCC(=O)N1CCCC(CNC(=O)c2ccccc2Cl)C1 (stereo unspecified) | 5.62% (inactive) | 
NC(=O)Cc1ccc2sc(-c3ccccc3)nc2c1 | 9.05% (inactive) | 
COc1ccc(NC(=O)CSc2ncnc3[nH]ncc23)cc1 |  | 11.2 µM (active)
Cc1ccc(NC(=O)C(=O)NCC2CCN(C(=O)c3cccc([N+](=O)[O-])c3)CC2)cc1 | 1.36% (inactive) | 
CCc1nc2sc(C(=O)O)c(N)c2c2c1CCCC2 | 5.87% (inactive) | 
